Test results published in PubChem BioAssay (NCATS).
Values joined by “and” are separate entries in the source; they are usually repeats but may differ in a detail not shown here. Identical values can stand only once. Records with an inconclusive call do not appear. Active and inactive are the calls of the source. Unless noted, the call rests on the fitted dose curve; in most records, active means well fitted curve in the direction sought with a large enough effect; inconclusive means small, poorly fitted or top-dose-only effect, or another doubt; inactive means no such curve, though single readings can be large; an effect the other way counts as inactive or inconclusive.

Tests used:
[1] = target: Estrogen receptor (Homo sapiens) (UniProt P03372); experiment: qHTS assay for small molecule antagonists of estrogen receptor alpha signaling (AID 588513; active means well fitted curve in the direction sought with a large enough effect in the signal ratio, with a control signal flat, not every such curve was filed as active; the % refers to the signal ratio; further: on the % scale 0 is the no-effect control and ±100 the full control effect)
Chain of Estrogen receptor (Homo sapiens) (P03372 whole entry, looked up): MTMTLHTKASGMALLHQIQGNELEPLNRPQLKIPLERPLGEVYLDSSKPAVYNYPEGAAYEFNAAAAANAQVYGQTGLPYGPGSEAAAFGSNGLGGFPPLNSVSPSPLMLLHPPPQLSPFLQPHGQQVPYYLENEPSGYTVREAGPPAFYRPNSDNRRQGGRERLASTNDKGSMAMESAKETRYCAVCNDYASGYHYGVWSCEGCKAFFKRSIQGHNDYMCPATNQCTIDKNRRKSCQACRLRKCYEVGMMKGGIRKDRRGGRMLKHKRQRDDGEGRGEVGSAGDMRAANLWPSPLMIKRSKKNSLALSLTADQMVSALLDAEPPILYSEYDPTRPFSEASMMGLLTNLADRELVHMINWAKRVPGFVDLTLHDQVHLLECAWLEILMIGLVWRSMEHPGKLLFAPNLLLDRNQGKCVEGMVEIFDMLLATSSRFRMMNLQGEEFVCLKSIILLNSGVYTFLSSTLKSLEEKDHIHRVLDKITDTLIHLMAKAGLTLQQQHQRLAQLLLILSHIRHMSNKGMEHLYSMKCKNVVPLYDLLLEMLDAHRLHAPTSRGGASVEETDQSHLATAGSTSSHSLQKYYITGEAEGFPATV
Summary of the method: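 ER-alpha-UAS-bla GripTite HEK 293 cells in 2% charcoal/dextran-treated FBS medium; compounds titrated (1:2, duplicate), then stimulated with 0.5 nM 17-beta-estradiol for 18 h at 37C. CCF4 beta-lactamase fluorescence; Hill-fit IC50 and efficacy.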

[2] = target: Estrogen receptor (Homo sapiens) (UniProt P03372); experiment: qHTS assay for small molecule agonists of estrogen receptor alpha signaling (AID 588514; calls by dose curve;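 further: 0% = vehicle only and 100% = reference agonist; nearly all actives have a fitted effect of over 70% in size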)
Summary of the method: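 Cells were plated at 5000/well, incubated 4 hrs at 37 C, dosed with compound titration series, incubated 18 hrs at 37 C, loaded with CCF4 dye for 2 hrs at RT, then fluorescence was read.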

[3] = target: Glucocorticoid receptor (Homo sapiens) (UniProt P04150); experiment: qHTS assay for small molecule agonists of glucocorticoid receptor signaling (AID 588532; active means well fitted curve in the direction sought with a large enough effect in the signal ratio, with a control signal flat; the % refers to the signal ratio;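 further: 100% = dexamethasone at 0.1 µM and 0% = DMSO only wells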); conditions: HeLa MMTV-bla, beta-lactamase ratio, agonist, 18 h; activation: stronger effect = higher value, percent of dexamethasone control, DMSO zero
Chain of Glucocorticoid receptor (Homo sapiens) (P04150 whole entry, looked up): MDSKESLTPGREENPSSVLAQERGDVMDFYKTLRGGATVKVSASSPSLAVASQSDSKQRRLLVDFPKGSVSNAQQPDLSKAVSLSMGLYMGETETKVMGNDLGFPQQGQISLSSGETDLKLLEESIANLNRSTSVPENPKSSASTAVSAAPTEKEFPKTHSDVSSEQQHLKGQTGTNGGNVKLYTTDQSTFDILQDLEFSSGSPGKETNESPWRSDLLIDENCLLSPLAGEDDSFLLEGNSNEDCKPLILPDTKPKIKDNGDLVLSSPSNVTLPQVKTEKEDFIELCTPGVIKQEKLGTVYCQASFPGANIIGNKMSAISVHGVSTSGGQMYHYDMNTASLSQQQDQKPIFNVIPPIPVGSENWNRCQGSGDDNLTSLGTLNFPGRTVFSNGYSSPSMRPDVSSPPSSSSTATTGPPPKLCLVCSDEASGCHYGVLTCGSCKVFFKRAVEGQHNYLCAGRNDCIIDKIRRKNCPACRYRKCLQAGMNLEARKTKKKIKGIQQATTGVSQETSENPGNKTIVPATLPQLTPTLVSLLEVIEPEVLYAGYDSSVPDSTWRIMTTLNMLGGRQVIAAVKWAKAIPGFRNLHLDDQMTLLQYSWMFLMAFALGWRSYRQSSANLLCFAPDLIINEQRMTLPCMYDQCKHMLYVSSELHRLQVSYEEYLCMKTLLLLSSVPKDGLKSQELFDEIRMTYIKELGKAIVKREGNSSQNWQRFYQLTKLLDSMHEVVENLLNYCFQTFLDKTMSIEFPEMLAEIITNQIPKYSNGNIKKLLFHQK
Summary of the method: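 HeLa GRE-bla reporter cells; 18 h compound exposure at 37 C; 2 h CCF4 loading at room temperature; fluorescence at 460 and 530 nm; EC50 by Hill equation.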

[4] = target: Peroxisome proliferator-activated receptor delta (Homo sapiens) (UniProt Q03181); experiment: qHTS assay for small molecule agonists of peroxisome proliferator-activated receptor delta signaling (AID 588534; calls by dose curve;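 further: 0% = DMSO basal wells and 100% = positive control agonist at 10 µM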)
Chain of Peroxisome proliferator-activated receptor delta (Homo sapiens) (Q03181 whole entry, looked up): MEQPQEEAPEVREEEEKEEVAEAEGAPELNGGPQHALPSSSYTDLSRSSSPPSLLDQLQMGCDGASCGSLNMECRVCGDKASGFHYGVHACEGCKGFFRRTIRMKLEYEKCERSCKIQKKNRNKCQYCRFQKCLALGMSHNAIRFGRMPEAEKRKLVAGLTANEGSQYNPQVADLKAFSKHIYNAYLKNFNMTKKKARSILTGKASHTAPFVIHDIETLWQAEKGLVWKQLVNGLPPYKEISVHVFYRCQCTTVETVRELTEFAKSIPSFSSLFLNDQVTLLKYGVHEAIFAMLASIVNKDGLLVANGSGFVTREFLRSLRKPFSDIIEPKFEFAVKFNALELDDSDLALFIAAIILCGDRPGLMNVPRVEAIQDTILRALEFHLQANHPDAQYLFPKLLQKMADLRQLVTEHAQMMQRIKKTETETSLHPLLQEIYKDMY
Summary of the method: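 Fluorescence from CCF4 substrate cleavage by beta-lactamase reporter, read 2 hrs at RT, measured agonist activity. Compounds were tested with 18 hrs exposure at 37 C. Concentration-response data fitted to Hill equation.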

[5] = target: Peroxisome proliferator-activated receptor gamma (Homo sapiens) (UniProt P37231); experiment: qHTS assay for small molecule agonists of peroxisome proliferator-activated receptor gamma signaling (AID 588536; active means well fitted curve in the direction sought with a large enough effect in the signal ratio, with a control signal flat, not every such curve was filed as active; the % refers to the signal ratio; further: potency means the concentration at half of the fitted maximal effect;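 on activation: 0% = DMSO basal wells and 100% = rosiglitazone at 2 µM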)
Chain of Peroxisome proliferator-activated receptor gamma (Homo sapiens) (P37231 whole entry, looked up): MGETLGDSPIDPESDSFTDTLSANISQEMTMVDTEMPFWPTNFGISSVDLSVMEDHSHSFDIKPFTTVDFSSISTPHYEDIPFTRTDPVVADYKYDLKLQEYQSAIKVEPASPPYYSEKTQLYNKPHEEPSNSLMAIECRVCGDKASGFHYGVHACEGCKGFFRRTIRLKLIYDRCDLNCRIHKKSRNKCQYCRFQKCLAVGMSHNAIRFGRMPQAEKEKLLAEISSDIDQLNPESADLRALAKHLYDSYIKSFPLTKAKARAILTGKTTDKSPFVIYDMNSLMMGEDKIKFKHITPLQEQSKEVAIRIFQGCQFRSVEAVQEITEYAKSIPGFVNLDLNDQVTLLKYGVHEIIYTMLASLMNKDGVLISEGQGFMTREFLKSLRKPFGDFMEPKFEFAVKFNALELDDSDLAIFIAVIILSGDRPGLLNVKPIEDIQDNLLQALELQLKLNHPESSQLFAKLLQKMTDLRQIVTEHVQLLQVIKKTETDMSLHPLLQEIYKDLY
Summary of the method: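 Ratiometric blue/green fluorescence (405 nm excitation; 460 and 530 nm emission) from CCF4-loaded HEK293 reporter cells serves as signal. Exposure to test compounds lasts 16 h at 37 C in medium containing 1% charcoal/dextran-treated serum.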

[6] = target: Vitamin D3 receptor (Homo sapiens) (UniProt P11473); experiment: qHTS assay for small molecule agonists of vitamin D receptor signaling (AID 588543; calls by dose curve;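 further: 0% = DMSO basal and 100% = reference agonist control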)
Chain of Vitamin D3 receptor (Homo sapiens) (P11473 whole entry, looked up): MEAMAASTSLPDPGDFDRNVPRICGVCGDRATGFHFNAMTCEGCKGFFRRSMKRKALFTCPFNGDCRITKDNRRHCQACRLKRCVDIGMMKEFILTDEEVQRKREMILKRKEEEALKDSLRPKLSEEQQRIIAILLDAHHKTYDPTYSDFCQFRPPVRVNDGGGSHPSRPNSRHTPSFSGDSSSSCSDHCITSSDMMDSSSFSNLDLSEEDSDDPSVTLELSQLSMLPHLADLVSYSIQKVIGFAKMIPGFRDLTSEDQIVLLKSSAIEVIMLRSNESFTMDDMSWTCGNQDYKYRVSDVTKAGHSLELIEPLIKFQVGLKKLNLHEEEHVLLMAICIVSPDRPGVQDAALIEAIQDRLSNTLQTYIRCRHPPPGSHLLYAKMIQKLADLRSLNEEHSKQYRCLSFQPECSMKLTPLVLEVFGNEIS
Summary of the method: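 VDR-UAS-bla HEK293T cells, 2000/well, 2% charcoal-stripped FBS; compound titration 16 h at 37 C; CCF4 beta-lactamase ratio read. Normalized to 50 nM 1-alpha,25-dihydroxyvitamin D3 (100%) and DMSO; Hill fit gives EC50, efficacy.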

[7] = target: Thyroid hormone receptor beta (Homo sapiens) (UniProt P10828); experiment: qHTS assay for small molecule agonists of thyroid hormone receptor beta signaling (AID 588545; calls by dose curve)
Chain of Thyroid hormone receptor beta (Homo sapiens) (P10828 whole entry, looked up): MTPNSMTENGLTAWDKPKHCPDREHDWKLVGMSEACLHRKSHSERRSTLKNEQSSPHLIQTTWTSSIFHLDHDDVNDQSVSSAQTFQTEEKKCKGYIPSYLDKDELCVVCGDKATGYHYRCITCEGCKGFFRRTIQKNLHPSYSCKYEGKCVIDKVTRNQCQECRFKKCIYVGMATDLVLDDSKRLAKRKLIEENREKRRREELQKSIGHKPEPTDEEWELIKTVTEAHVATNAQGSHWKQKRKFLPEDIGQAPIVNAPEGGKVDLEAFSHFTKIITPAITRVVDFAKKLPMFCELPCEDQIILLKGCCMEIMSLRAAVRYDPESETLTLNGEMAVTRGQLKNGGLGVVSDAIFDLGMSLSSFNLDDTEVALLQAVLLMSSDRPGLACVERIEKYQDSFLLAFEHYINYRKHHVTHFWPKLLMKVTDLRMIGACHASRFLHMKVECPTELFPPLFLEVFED
Summary of the method: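 Cells (2500/well) were seeded, incubated 4 hrs at 37 C, dosed with a compound series, incubated 18 hrs, loaded with CCF4 dye for 2 hrs at RT, then read for fluorescence. Data were scaled between DMSO (0%) and 10 nM T3 (100%).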

[8] = qHTS assay for small molecule antagonists of retinoid X receptor alpha signaling (AID 588546; active means well fitted inhibition curve with a large enough effect in the signal ratio, with a control signal flat, not every such curve was filed as active; the % refers to the signal ratio;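 further: cells stimulated with 9-cis-retinoic acid as agonist; on the % scale 0 is the no-effect control and ±100 the full control effect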); conditions: HEK293T RXRa-UAS-bla, beta-lactamase ratio, antagonist mode; measured here: W530 green channel, cytotoxicity proxy
Summary of the method: (§1)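 Beta-lactamase reporter inhibition, read as CCF4 fluorescence ratio (ex 405, em 460/530 nm) after 2 h at RT. HEK293T UAS-bla cells, 2500/well, were stimulated with 9-cis-RA at 500 or 100 nM final alongside test compound for 18 h at 37 C.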

[9] = target: Retinoic acid receptor RXR-alpha (Homo sapiens) (UniProt P19793); experiment: as above; conditions: HEK293T RXRa-UAS-bla, beta-lactamase ratio, antagonist mode
Chain of Retinoic acid receptor RXR-alpha (Homo sapiens) (P19793 whole entry, looked up): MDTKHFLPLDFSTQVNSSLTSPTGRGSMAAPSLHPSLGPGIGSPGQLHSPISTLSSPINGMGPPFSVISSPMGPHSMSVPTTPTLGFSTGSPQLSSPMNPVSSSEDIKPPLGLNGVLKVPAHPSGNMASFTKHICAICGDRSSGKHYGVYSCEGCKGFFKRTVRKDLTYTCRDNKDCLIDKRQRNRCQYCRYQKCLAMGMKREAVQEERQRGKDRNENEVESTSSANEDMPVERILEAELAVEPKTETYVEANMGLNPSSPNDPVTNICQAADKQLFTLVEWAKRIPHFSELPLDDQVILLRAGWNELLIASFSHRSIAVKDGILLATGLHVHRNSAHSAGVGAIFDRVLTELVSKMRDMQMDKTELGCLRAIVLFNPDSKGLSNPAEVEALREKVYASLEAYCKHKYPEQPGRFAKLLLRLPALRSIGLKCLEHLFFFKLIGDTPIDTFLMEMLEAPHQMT
Summary of the method: as §1

[10] = qHTS assay for small molecule activators of the p53 signaling pathway (AID 651743; active means well fitted activation curve with a large enough effect in the signal ratio, not every such curve was filed as active; the % refers to the signal ratio; further: series mostly up to about 92 µM; % of control where 0% means no effect); conditions: HCT-116 p53RE-bla, beta-lactamase FRET ratio, 16 h; activation: stronger effect = higher value
Summary of the method: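 p53RE-bla HCT-116 cells carrying a beta-lactamase reporter under p53 response elements were exposed to compounds for 16 hours at 37 C. Reporter activity read as fluorescence after 2 hours at room temperature with LiveBLAzer B/G FRET substrate.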

[11] = qHTS assay for environmental chemicals that activate the Aryl hydrocarbon Receptor (AhR) signaling pathway (AID 651777); conditions: 1A2-DRE human hepatoma cells, luciferase, 24 h; activation: stronger effect = higher value; further: % of control where 0% means no effect; nearly all actives have a fitted effect of over 15% in size
Summary of the method: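 Quantitative HTS in stably transfected human liver-derived cells whose luciferase gene sits downstream of the CYP1A2 promoter and dioxin response element. After 24 hr exposure at 37 C, One-Glo luminescence was measured.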

[12] = target: Peroxisome proliferator-activated receptor alpha (Homo sapiens) (UniProt Q07869); experiment: qHTS assay for small molecule agonists of the peroxisome proliferator-activated receptor alpha (PPARalpha) signaling pathway (AID 651778); conditions: PathHunter PPARalpha complementation, chemiluminescence, 6 h; max response: stronger effect = higher value; further: % of control where 0% means no effect
Chain of Peroxisome proliferator-activated receptor alpha (Homo sapiens) (Q07869 whole entry, looked up, the tested form may be a part): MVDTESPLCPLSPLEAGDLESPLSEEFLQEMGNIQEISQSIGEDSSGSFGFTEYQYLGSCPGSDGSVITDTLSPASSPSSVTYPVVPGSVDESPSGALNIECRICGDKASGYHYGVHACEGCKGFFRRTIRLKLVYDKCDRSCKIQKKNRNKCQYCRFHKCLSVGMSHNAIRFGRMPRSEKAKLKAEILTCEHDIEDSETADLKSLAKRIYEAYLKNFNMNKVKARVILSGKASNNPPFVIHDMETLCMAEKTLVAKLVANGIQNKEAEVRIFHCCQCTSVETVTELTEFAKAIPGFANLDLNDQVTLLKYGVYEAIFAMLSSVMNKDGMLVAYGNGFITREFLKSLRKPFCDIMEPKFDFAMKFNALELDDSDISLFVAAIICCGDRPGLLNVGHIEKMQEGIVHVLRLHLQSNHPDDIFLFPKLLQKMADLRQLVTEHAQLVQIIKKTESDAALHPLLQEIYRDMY
Summary of the method: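 Enzyme-fragment complementation assay in which ligand-bound PPARalpha translocates and forms an active enzyme that generates chemiluminescence. Cells were plated overnight, exposed to compound for 6 hr at 37 C, and then given detection reagent for 60 min at room temperature.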

[13] = qHTS assay for small molecule agonists of the antioxidant response element (ARE) signaling pathway measured by Nrf2-dependant transcriptional activity - cell viability counter screen (AID 720653; active means well fitted curve in the direction sought with a large enough effect in the repeat runs; an effect the other way counts as inactive or inconclusive; further: on the % scale 0 is the no-effect control and ±100 the full control effect); conditions: ARE-bla HepG2 viability, CellTiter-Glo ATP luminescence, 16 h; max response: stronger effect = lower value
Summary of the method: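 ARE-bla HepG2 cells treated with compounds for 16 h at 37C; this counter screen measures viability as intracellular ATP by CellTiter-Glo luminescence after 30 min at room temperature.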

[14] = qHTS assay for cell viability of HEK293 cells (AID 743288); conditions: ATP luminescence (CellTiter-Glo), 18 h; max response: stronger effect = lower value; further: on the % scale 0 is the no-effect control and ±100 the full control effect; nearly all actives have a fitted effect of over 50% in size
Summary of the method: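 Parental HEK293 cells, 2,000 per well, preincubated at least 5 h at 37 C, then exposed to compounds in DMSO for 18 h at 37 C. Viability by CellTiter-Glo ATP luminescence after 30 min at room temperature.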

[15] = qHTS assay for cell viability of the p53RE-bla HCT-116 cell line (AID 743292); further: on the % scale 0 is the no-effect control and ±100 the full control effect; nearly all actives have a fitted effect of over 55% in size
Summary of the method: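 Viability of compound-treated p53RE-bla HCT-116 cells is taken from ATP-dependent luciferase luminescence. Treatment lasts 16 h at 37 C after a 5 h settling period; detection follows 30 min at room temperature.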

[16] = qHTS assay for small molecule agonists of the antioxidant response element (ARE) signaling pathway measured by Nrf2-dependant transcriptional activity (AID 720636; active means well fitted curve in the direction sought with a large enough effect in the repeat runs; an effect the other way counts as inactive or inconclusive; further: % of control where 0% means no effect)
Summary of the method: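 Quantitative HTS format in HepG2 cells stably expressing an ARE-luciferase reporter; 16 hr compound treatment at 37 C, luciferase signal detected with ONE-Glo.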

[17] = target: Vitamin D3 receptor (Homo sapiens) (UniProt P11473); experiment: qHTS assay for small molecule antagonists of vitamin D receptor signaling (AID 588541; calls by dose curve;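 further: receptor activated by calcitriol during compound treatment; series mostly up to about 77 µM; on the % scale 0 is the no-effect control and ±100 the full control effect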)
Summary of the method: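 VDR-UAS-bla HEK293T cells in 2% charcoal-stripped FBS were stimulated with 1-alpha,25-dihydroxyvitamin D3 (3 nM final) plus compound for 16 h at 37 C. The beta-lactamase CCF4 readout was normalized to 50 nM agonist and DMSO, and Hill fits gave IC50.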

[18] = qHTS assay for small molecule agonists of retinoid X receptor alpha signaling (AID 588544); conditions: HEK293T RXRa-UAS-bla, beta-lactamase reporter, 18 h; 530 nm emission
[19] = qHTS assay for small molecule activators of the nuclear factor-kappa B (NF-kB) signaling pathway (AID 651749; active means well fitted activation curve with a large enough effect in the signal ratio; the % refers to the signal ratio; further: series mostly up to about 77 µM; % of control where 0% means no effect); conditions: NF-kB-bla ME-180 cells, beta-lactamase FRET ratio, 16 h; activation: stronger effect = higher value
Summary of the method: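 NF-kB-bla ME-180 cells carrying a beta-lactamase reporter under an NF-kB response element, 2,000 cells/well, exposed to compound for 16 hr at 37C; FRET-based beta-lactamase fluorescence read-out of pathway activation.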

[20] = target: Cytochrome P450 3A4 (Homo sapiens) (UniProt P08684); experiment: qHTS Assay for Inhibitors and Substrates of Cytochrome P450 3A4 (AID 884); further: potency means the concentration at half of the fitted maximal effect; nearly all actives have a fitted effect of over 50% in size
Chain of Cytochrome P450 3A4 (Homo sapiens) (P08684 whole entry, looked up): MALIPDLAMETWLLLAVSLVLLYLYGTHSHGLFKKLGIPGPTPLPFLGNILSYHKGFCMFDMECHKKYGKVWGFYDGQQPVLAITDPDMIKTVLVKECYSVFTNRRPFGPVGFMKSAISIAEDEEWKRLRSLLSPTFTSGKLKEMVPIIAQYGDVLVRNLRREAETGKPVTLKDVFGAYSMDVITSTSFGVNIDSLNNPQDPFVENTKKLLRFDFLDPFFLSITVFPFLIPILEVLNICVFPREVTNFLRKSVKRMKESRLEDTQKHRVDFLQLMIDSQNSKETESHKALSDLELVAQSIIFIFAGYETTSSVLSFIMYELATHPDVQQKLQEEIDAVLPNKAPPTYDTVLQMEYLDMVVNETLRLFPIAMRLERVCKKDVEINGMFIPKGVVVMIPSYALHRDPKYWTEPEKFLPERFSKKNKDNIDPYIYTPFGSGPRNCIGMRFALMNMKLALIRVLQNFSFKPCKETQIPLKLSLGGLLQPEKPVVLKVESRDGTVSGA
Summary of the method: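 20 nM human CYP3A4 with 25 uM Luciferin-PPXE (at KM) in 200 mM KPO4, preincubated 10 min with compound; NADPH regeneration started a 60 min RT reaction. Luciferin detected by luminescence, normalized to 57 uM ketoconazole as full inhibition.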

O=[N+]([O-])c1ccc(Oc2ccc(C(F)(F)F)cc2[N+](=O)[O-])cc1
inactive: Potency [1] | Potency [2] | activation [3] -2.99% | outcome [4] | outcome [6] | Potency [7] | max response [9] 0.243% | activation [10] -0.528% | activation [11] 9.12% | max response [12] -0.519% | max response [13] -18.9% | max response [14] -11.9% | Potency [15]
active: Potency [5] 3.55 µM
-9.24%: max response [8]

COP(=S)(OC)Oc1nc(Cl)c(Cl)cc1Cl
2.88%: max response [8]
inactive: Potency [1] | Potency [2] | activation [3] 1.34% | Potency [7] | max response [9] 15.1% | activation [10] 10.9% | activation [11] 0.0215% | max response [12] -0.488% | Potency [16] | max response [13] -2.62% | max response [14] -14.5% | Potency [15]

O=S1OC[C@@H]2[C@H](CO1)[C@@]1(Cl)C(Cl)=C(Cl)[C@]2(Cl)C1(Cl)Cl (some centres undefined)
9.73% and 12.8%: max response [8]
inactive: Potency [1] | Potency [2] | activation [3] -18.2% and -5.58% | Potency [5] | Potency [17] | outcome [6] | Potency [7] | max response [9] -70.2% and -50.2% | activation [10] -3.81% and -3.84% | activation [19] 0.712% and 0.812% | activation [11] 0.042% and 0.216% | max response [12] -0.211% and 0.181% | Potency [16] | max response [13] -3.19% and 3.58% | Potency [15]
-0.24%: max response [18]

COC(=O)c1ccccc1S(=O)(=O)NC(=O)N(C)c1nc(C)nc(OC)n1
inactive: Potency [1] | Potency [2] | Potency [5] | Potency [7] | max response [9] -3.24% | activation [10] 0.955% | activation [19] -0.341% | activation [11] 0.249% | max response [12] -1.41% | Potency [16] | max response [13] -4.72% | max response [14] -7.64% | Potency [15]
-6.9%: max response [18]
-8.58%: max response [8]

COP(=O)(OC)Oc1ccc([N+](=O)[O-])cc1
inactive: Potency [1] | Potency [2] | outcome [6] | Potency [7] | activation [11] 0.442% | max response [12] -5.35% | Potency [16] | max response [13] -1.73% | max response [14] -12.8% | Potency [15]

CCc1ccc(C(=O)NN(C(=O)c2cc(C)cc(C)c2)C(C)(C)C)cc1
active: Potency [20] 3.98 µM
1.33%: max response [18]
inactive: Potency [1] | Potency [2] | activation [3] -6.89% | outcome [4] | Potency [5] | outcome [6] | Potency [7] | activation [10] 3.11% | activation [19] -3.3% | activation [11] 1.38% | max response [12] -0.946% | Potency [16] | max response [13] -4.5% | max response [14] -11.8% | Potency [15]

COC(=O)NS(=O)(=O)c1ccc(N)cc1
inactive: Potency [1] | Potency [2] | activation [3] -1.43% and 1.04% | outcome [4] | Potency [5] | Potency [17] | outcome [6] | max response [9] -10.8% and -3.57% | activation [10] -7.42% and -0.724% | activation [19] -0.373% and -0.594% | activation [11] -0.0088% and 0.402% | max response [12] 0.635% and -1.36% | Potency [16] | max response [13] 9.3% and -4.17% | max response [14] 0.196% and -9.27% | Potency [15]
-13.8% and -12.5%: max response [18]
6.39% and -8.17%: max response [8]

Cc1c(COC(=O)C2C(/C=C(\Cl)C(F)(F)F)C2(C)C)cccc1-c1ccccc1 (centres undefined)
1.28%: max response [8]
inactive: Potency [1] | Potency [2] | outcome [4] | Potency [5] | Potency [17] | outcome [6] | Potency [7] | max response [9] -11.6% | activation [10] 2.17% | activation [19] 1.42% | activation [11] -0.984% | max response [12] -0.35% | Potency [16] | max response [13] -14.6% | max response [14] -17.7%

CCNC(=O)NC(=O)/C(C#N)=N/OC
inactive: Potency [1] | Potency [2] | activation [3] 3.07% | outcome [4] | Potency [5] | Potency [17] | outcome [6] | Potency [7] | max response [9] 12.8% | activation [11] 0.625% | max response [12] 0.388% | Potency [16] | max response [13] -0.764% | max response [14] -16.3%
-2.66%: max response [8]
5.29%: max response [18]

CCN(CC)c1nc(C)cc(OP(=S)(OC)OC)n1
26.8%: max response [18]
inactive: Potency [1] | Potency [2] | activation [3] 19.3% | outcome [4] | Potency [5] | Potency [17] | outcome [6] | Potency [7] | activation [10] 1.41% | activation [19] 0.586% | activation [11] 1.48% | max response [12] 3.1% | Potency [16] | max response [13] -9.93% | max response [14] -11.6% | Potency [15]
